In the library only some 3.8% were active in any assay of this set; here they are far more common.
tim10-1 inh = growth inhibitors of tim10-1 mutant yeast, primary screen, luminescence, uHTS. AID 463190, 2010. inhibition, % at 20 µM. S. cerevisiae tim10-1 ts strain growth, BacTiter-Glo, 24 h. hit rate 2.2% among 330,000;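 active = inhibition of at least 40%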;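 note: mutant grown at 25 °C; 0% = DMSO wells with yeast and 100% = wells holding no yeast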
tim23-1 inh = growth inhibitors of tim23-1 mutant yeast, primary screen, luminescence, uHTS; S. cerevisiae tim23-1 growth, BacTiter-Glo luminescence, 24 h; AID 463212, 2010; hit rate 1.3% among 330,000; inhibition, % at 20 µM;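 active = growth inhibition of the mutant yeast at or above 50%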;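 note: temperature-sensitive mutant grown at 25 °C; plate controls were DMSO-treated mutant yeast for no effect and medium wells lacking yeast for full effect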
Beta2AR agonist = beta2AR agonists driving receptor internalization, primary screen, cell-based, FAP fluorogen, flow cytometry; hit rate 0.43% among 340,000; Beta-2 adrenergic receptor (Homo sapiens), P07550; AID 504454, 2011; Am2.2-beta2AR cells; response, % (no concentration beside the values);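 active = response above a set limit, near 3 SD of response in nonfluorescent compounds, cut at about 42% in these data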
Target sequence (P07550 whole entry, looked up): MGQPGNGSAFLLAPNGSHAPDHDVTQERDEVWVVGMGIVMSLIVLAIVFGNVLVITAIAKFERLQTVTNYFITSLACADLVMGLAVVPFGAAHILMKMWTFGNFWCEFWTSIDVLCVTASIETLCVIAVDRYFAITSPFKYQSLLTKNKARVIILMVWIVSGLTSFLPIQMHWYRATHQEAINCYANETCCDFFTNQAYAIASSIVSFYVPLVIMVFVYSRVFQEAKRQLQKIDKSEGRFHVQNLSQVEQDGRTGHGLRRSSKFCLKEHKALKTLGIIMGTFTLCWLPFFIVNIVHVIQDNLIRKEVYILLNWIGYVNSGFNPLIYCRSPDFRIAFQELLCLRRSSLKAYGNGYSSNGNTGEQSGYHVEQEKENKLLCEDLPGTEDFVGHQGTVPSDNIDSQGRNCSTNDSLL
PfHsp90 yeast 2 = growth inhibition of PfHsp90-expressing yeast, primary screen, antimalarial PfHsp90 inhibitor project, S. cerevisiae, BacTiter-Glo luminescence, single point, set 2; BacTiter-Glo ATP, 48 h; yeast lacking PDR1 and PDR3 efflux regulators; inhibition, % at 9.4 µM; hit rate 0.32% among 310,000; AID 504621, 2011;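 active = every replicate shows inhibition above about 80%, whatever the replicate mean, limit read from the data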;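 note: 0% = DMSO neutral controls and 100% = 20 µM radicicol positive controls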
TIM10 inh = growth inhibitors of isogenic TIM10 control yeast, primary screen, counter-screen for tim10-1 yeast inhibitor project, luminescence, uHTS | S. cerevisiae TIM10 strain growth, BacTiter-Glo luminescence, 24 h | inhibition, % at 10 µM | hit rate 1.4% among 330,000;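 active = inhibition of 40% or more at the single tested concentration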;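 note: wild-type TIM10 isogenic control strain grown at permissive 25 °C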
TIM10 conf = growth inhibitors of wild-type TIM10 yeast, confirmation, counter-screen for tim10-1 synthetic lethality project, single concentration, luminescence, S. cerevisiae. shares compounds with TIM10 inh. S. cerevisiae tim10 strain growth, BacTiter-Glo luminescence, 24 h. inhibition, % at 10 µM. hit rate 63% among 4,600. AID 463215, 2010;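 active = inhibition of yeast growth at or above a set limit in either of two replicates at 10 µM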;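 note: this counterscreen used the strain with wild-type TIM10; 0% = yeast with DMSO and 100% = medium wells lacking yeast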
tim23-1 conf = tim23-1 mutant yeast growth inhibitors, confirmation, luminescence, single concentration | inhibition, % at 20 µM | shares compounds with tim23-1 inh | S. cerevisiae tim23-1 growth, BacTiter-Glo luminescence, 24 h | hit rate 83% among 4,400;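 active = inhibition above about 39% in either of two replicate wells at 20 µM, limit read from the data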;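 note: temperature-sensitive tim23-1 mutant grown at 25 °C; 0% = DMSO wells with yeast and 100% = medium wells without yeast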
An asterisk follows results filed as active; nt = no result shown; + = active, no number.

SMILES | tim10-1 inh | tim23-1 inh | Beta2AR agonist | PfHsp90 yeast 2 | TIM10 inh | TIM10 conf | tim23-1 conf
O=[N+]([O-])c1cc2oc3c(c2c(C=NCc2ccccc2)c1O)CCCC3 | 33.9 | 77.4* | -35.8 | -15.8 | 54.0* | -0.2 | 2.2
O=C(N/N=C/C(Br)=C/c1ccccc1)c1cccs1 | 20.5 | 61.1* | -4.0 | 26.3 | 41.5* | 27.9 | 76.2*
Oc1ccc(Cl)cc1/C=C/c1ccc2cccc(O)c2n1 | 35.2 | 58.2* | 9.1 | 105.5* | 63.5* | 62.7* | 16.1
CCN(CCn1cccn1)C(=O)c1cc(COc2cc(C)ccc2C)on1 | 16.6 | 20.5 | -5.4 | -6.0 | 3.1 | nt | nt
O=C1NC(=Nc2ccccc2)S/C1=C/c1cccs1 | 26.4 | 61.5* | -11.6 | -20.9 | 48.7* | 31.9* | 72.5*
COc1ccc(NC(=O)CC2C(=O)N(C)C(=S)N2CCc2ccc(F)cc2)cc1 (centres undefined) | 14.3 | 15.1 | 5.9 | nt | 6.5 | nt | nt
CCn1cc(Br)c(C(=O)Nc2ccc(Cl)cc2Cl)n1 | 39.2 | 94.5* | -25.3 | -28.3 | 20.4 | nt | 37.7
Nc1c(C(=O)Nc2ccccc2)sc2nc(-c3ccco3)ccc12 | 35.8 | 63.7* | 5.4 | nt | 67.5* | 63.5* | 85.2*
COC(=O)c1ccc(NC2=C(Cl)C(=O)OC2OC(=O)c2ccccc2)cc1 (centres undefined) | 35.6 | 50.3* | -0.8 | -33.2 | 41.0* | 24.9 | 42.8*
Oc1ccc(C[C@H]2CNC(=S)N2CC2CCCN2C[C@H](Cc2ccc(O)cc2)N2C[C@H](Cc3ccc(O)cc3)N(CC3CCCCCC3)C2=S)cc1 (some centres undefined) | nt | nt | 25.7 | -26.0 | nt | nt | nt
CC(=O)Nc1cccc(-c2cc(-c3c(Cl)cccc3Cl)no2)c1 | 35.0 | 61.4* | 4.2 | -60.4 | 44.0* | 28.4 | 40.7*
O=C(Nc1ccc2nc3n(c(=O)c2c1)CCCCC3)c1ccccn1 | 35.1 | 54.5* | -11.2 | 4.1 | 45.5* | 36.1* | 68.5*
CCc1ccn2cc(-c3cc(-c4ccccc4)no3)nc2c1 | 32.9 | 61.4* | 5.0 | 23.8 | 62.3* | 56.2* | 81.3*
COC(=O)Cc1ccc(NC(=S)NCCSc2ccc(Cl)cc2)cc1 | 35.0 | 50.1* | 11.5 | -11.6 | 44.1* | 42.4* | 42.8*
CCc1[nH]nc2c1C(c1ccc(C)o1)C(C#N)=C(N)O2 (centres undefined) | -1.5 | -1.8 | 8.6 | nt | -2.8 | nt | nt
O=Cc1cc(OCc2ccccc2)ccc1[B-](F)(F)F | nt | nt | 1.6 | 4.3 | nt | nt | nt
O=C(NC1CC1)c1ccc2c(c1)S(=O)(=O)c1cc(Cl)ccc1C2=O | -6.1 | 0.6 | nt | nt | -7.9 | nt | nt
FC(F)(F)c1cnc(NNC(=S)Nc2ccc(Cl)cc2)c(Cl)c1 | 28.0 | 5.5 | 8.8 | 12.2 | 10.5 | nt | nt
O=C(O)c1cc(/C=C/c2ccc(N3CCOCC3)cc2)nc2ccccc12 | 32.3 | 52.4* | 10.3 | nt | 16.9 | nt | 40.6*
CCCC(=O)NC(=S)Nc1cccc(NC(=O)c2ccccc2Cl)c1 | 36.4 | 53.5* | -2.2 | 2.0 | 44.8* | 39.4* | 44.0*
COc1ccccc1CNS(=O)(=O)c1ccc(Cl)s1 | 11.1 | 19.8 | 6.7 | -18.5 | 11.9 | nt | nt
Cc1ccc(/C=N/NC(=O)c2c(-c3ccccc3)noc2C)c(O)c1 | 36.4 | 56.7* | 2.0 | nt | 43.2* | 24.6 | 41.7*
O=C(Nc1nc(-c2ccc([N+](=O)[O-])cc2)cs1)c1c(F)cccc1F | -10.0 | 2.1 | 0.0 | -8.5 | 3.7 | nt | nt
Fc1cccc(CN2CCN(c3nc4nonc4nc3NC3CC3)CC2)c1 | 10.1 | 1.6 | 1.9 | 8.4 | 13.2 | nt | nt
Cc1ccc(NC(=O)CCn2c(=S)oc3ccccc32)cc1F | -17.0 | 17.9 | -3.9 | -1.2 | 6.2 | nt | nt
SMILES | tim10-1 inh | tim23-1 inh | Beta2AR agonist | PfHsp90 yeast 2 | TIM10 inh | TIM10 conf | tim23-1 conf
CCOC(=O)c1c(S(=O)(=O)NCC(C)c2ccccc2)c(C)n(C)c1C (centres undefined) | 14.0 | 20.5 | 4.3 | -0.4 | 11.2 | nt | nt
CCC(C)c1ccc(S(=O)(=O)N2CCN(c3ccccn3)CC2)cc1 (centres undefined) | 8.6 | 7.0 | -0.6 | -13.9 | 22.6 | nt | nt
Cc1cccc(C)c1NC(=O)/C(C#N)=C/c1ccsc1 | 39.2 | 62.3* | 3.2 | 15.9 | 44.1* | 37.4* | 57.1*
CCOC(=O)c1cnc(-n2nc(C)cc2C)nc1NC1CCCC1 | 38.7 | 52.3* | -5.0 | -35.0 | 44.6* | 50.8* | 43.5*
O=C(O)CN1C(=O)/C(=C\c2cc(Br)ccc2OCc2ccc(F)cc2)SC1=S | 13.8 | 32.7 | 2.2 | -10.5 | 22.7 | nt | nt
Oc1ccc(Cl)cc1-c1cc(-c2ccco2)[nH]n1 | 37.6 | 71.8* | -12.0 | -35.9 | 49.1* | 38.1* | 14.8
Cc1ccc2oc(=O)c3cc(C(=O)NCCCN4CCCCCC4)sc3c2c1 | 13.0 | 8.7 | 17.2 | 5.3 | 16.5 | nt | nt
O=C(Nc1cc(C(F)(F)F)ccc1-n1cncn1)c1ccc(Br)cc1 | 19.3 | 17.5 | -7.9 | -1.4 | 29.2 | nt | nt
O=Cc1ccccc1OCCCOc1cccc2cccnc12 | 33.2 | 76.3* | -8.2 | -7.1 | 49.5* | 52.4* | 78.7*
CN(CC(=O)Nc1ccc(Cl)c(C(F)(F)F)c1)C(=O)c1cccc(N2C(=O)CCC2=O)c1 | -2.2 | 8.3 | 3.8 | -21.4 | 7.3 | nt | nt
COc1ccc(OC)c2[nH]c(C(=O)N/N=C/c3ccccc3O)cc12 | 13.6 | 54.3* | 11.8 | 15.7 | 44.7* | 26.2 | 49.8*
c1ccc(-n2cnc3cc(NCc4ccco4)ccc32)cc1 | 25.0 | 53.8* | -6.5 | nt | 53.1* | 39.3* | 68.0*
c1ccc(N/N=C(\Cc2nc3ccccc3[nH]2)c2ccccc2)cc1 | 39.9 | 58.2* | -1.2 | -0.2 | 48.4* | -1.0 | 60.0*
CC1(C)Cc2noc(N)c2C(C)(C)N1OC(=O)c1ccccc1 | 9.4 | 13.7 | 14.8 | 10.0 | 24.1 | nt | nt
CCC(C)c1ccc(NC(=O)c2cccs2)cc1 (centres undefined) | 32.3 | 72.5* | 7.9 | 21.6 | 51.8* | 44.9* | 73.0*
O=[N+]([O-])c1ccc(SNc2ccccc2)c([N+](=O)[O-])c1 | nt | nt | -10.5 | 23.9 | nt | nt | nt
Cc1cc2cc(C=O)c(Cl)nc2cc1C | 34.3 | 64.2* | 48.3* | 7.3 | 44.5* | 28.1* | 80.6*
O=S1(=O)Nc2c(ccc3cccnc23)-c2ccccc21 | 29.0 | 70.0* | 35.3 | 150.9* | 47.9* | 56.9* | 47.2*
CSc1ncnc2ncn(C)c12 | nt | nt | -7.7 | -25.6 | nt | nt | nt
